Consider 34 molecules from PubChem BioAssay (EPA / NIEHS).

Values joined by “and” are separate entries in the source; they are usually repeats but may differ in a detail not shown here. Equal values may be shown once. More than one record can exist for a structure, and the calls need not agree. Active and inactive are the calls of the source. The calls were made as follows: active = hit-call score of the fitted dose curve at least 0.9, where 1 is the maximum; inactive = score below 0.9.

This assay is described as follows: ATG_PXRE_CIS: Attagene CIS-FACTORIAL HepG2 Assay for human Pregnane X Receptor Element (PXRE) (AID 2282957). The settings on record: HepG2 Attagene CIS-FACTORIAL PXRE reporter, mRNA; actives raise or lower the signal. The procedure:
ATG_CIS is a cell-based, multiplexed-readout assay that uses HepG2, a human liver cell line, with measurements taken at 24 hours after chemical dosing in a 24-well plate.ATG_PXRE_CIS is one of 52 assay component(s) measured or calculated from the ATG_CIS assay. It is designed to make measurements of mRNA induction, a form of inducible reporter, as detected with fluorescence intensity signals by Reverse transcription polymerase chain reaction (RT-PCR) and Capillary electrophoresis technology.Data from the assay component ATG_PXRE_CIS was analyzed into 1 assay endpoint. This assay endpoint, ATG_PXRE_CIS, was analyzed with bidirectional fitting relative to DMSO as the negative control and baseline of activity. Using a type of inducible reporter, measures of mRNA for gain or loss-of-signal activity can be used to understand the reporter gene at the transcription factor-level as they relate to the gene NR1I2. Furthermore, this assay endpoint can be referred to as a primary readout, because this assay has produced multiple assay endpoints where this one serves a reporter gene function. To generalize the intended target to other relatable targets, this assay endpoint is annotated to the nuclear receptor intended target family, where the subfamily is non-steroidal.
Human liver HepG2 cells are transiently transfected with multiple reporter transcription units (MRTUs) in 6-well plates using FuGene 6 reagent (Roche; 3 ml FuGene/1 mg DNA). The MRTU constructs are regulated by a cis-regulating element (promoter). […] A major difference between the CIS and TRANS system is that in CIS activities of endogenous TFs are measured, whereas the TRANS assay evaluates changes in activities of exogenous, chimeric NR-Gal4 proteins. […] At the end of 24 hour incubation, total RNA was isolated using TriZol reagent (Invitrogen). The isolated RNA is then reverse-transcribed using oligo(dT) primer and Mo-MLV reverse transcriptase (Invitrogen) with DNAse I (Ambion) treatment for 30 min. The one-tenth of the produced cDNA was amplified by PCR using Taq DNA polymerase (Invitrogen) and two reporter sequence-specific primers. The PCR products were fluorescently labeled by primer extension with 6-arboxyfluorescein (6-FAM) 5'-labeled reporter sequence-specific primer (2 min at 95 C, 20 s at 68 C and 10 min at 72 C) and these products were digested with 5U of HpaI (New England Biolabs) for 2h at 37 C. The fragments were purified using Qiaquick PCR columns (Qiagen), analyzed on an ABI 3130xL genetic analyzer (Applied Biosystems) with peak positions identified by using a set of X-rhodamine (ROX)-labeled MapMarker1000 molecular weight standards (BioVentures). The raw capillary electrophoresis data was processed using Attagraph software (Attagene).
With `Clc1ccc(C(Cl)(Cl)Cl)cc1`, the outcome was inactive.

Turning to `O=C(O)C(F)(F)C(F)(F)C(F)(F)C(F)(F)C(F)(F)F`, the outcome was inactive.

A word on the AC50: it is the concentration at which the activity in the assay is half-maximal. For the molecule `C[C@]12CCC(=O)C=C1CC[C@@H]1[C@@H]2CC[C@]2(C)C(=O)CC[C@@H]12`, the AC50 is 15.2 µM (active) and 27.7 µM (active) and 15.3 µM (active); the molecule was classed as inactive.

Turning to `Sc1ccccc1`, the call was inactive and the AC50 was 25.4 µM (active).

For `O=C(O)C(F)(F)C(F)(F)C(F)(F)C(F)(F)C(F)(F)C(F)(F)C(F)(F)C(F)(F)C(F)(F)F`, the AC50 was 57.5 µM (active) and the outcome was inactive.

As for `OCC(O)CO`, the half-maximal activity concentration (AC50) was 15.9 µM (active) and the result was inactive.

`O=C(N[C@H]1CN2CCC1CC2)c1cc2ccoc2cn1`: the molecule was classed as inactive.

Turning to `CCCCCCOC(=O)c1ccccc1C(=O)OCCCCCC`, the AC50 is 3.19 µM (active).

Consider `CC(c1ccc(O)cc1)(c1ccc(O)cc1)c1ccc(O)cc1`, for which the AC50 is 0.575 µM (active).

Take `C=CC(=O)NCNC(=O)C=C`: the call was inactive.

In the case of `O=NN(c1ccccc1)c1ccccc1`, the AC50 is 27.8 µM (active).

On to `O=C(NC(=O)c1c(F)cccc1F)Nc1cc(Cl)c(OC(F)(F)C(F)F)c(Cl)c1`, for which the molecule was called inactive.

Turning to `CCOCCOC(C)=O`, the molecule was classed as inactive.

For `CCCCCCCCCC[N+](C)(C)CCCCCCCCCC`, the call was inactive.

As for `CN(C)c1nc(=O)n(C2CCCCC2)c(=O)n1C`, the AC50 is 50 µM (active).

As to `O=S(=O)(O)C(F)(F)C(F)(F)C(F)(F)C(F)(F)F`, the call was inactive.

For the molecule `Oc1ccc(Cl)cc1Cl`, the AC50 is 64.5 µM (active).

In the case of `CC#Cc1cc(C)nc(Nc2ccccc2)n1`, the AC50 is 26.5 µM (active).

For the molecule `O=C(O)C(F)(F)C(F)(F)C(F)(F)C(F)(F)C(F)(F)C(F)(F)C(F)(F)C(F)(F)F`, the AC50 is 22.7 µM (active) and 38.2 µM (active) and 13.6 µM (active).

As for `CC(C)(O)C(=O)Nc1ccc([N+](=O)[O-])c(C(F)(F)F)c1`, the AC50 is 20.9 µM (active) [middle of 4 runs].

In the case of `CCSC(=O)N(CC)C1CCCCC1`, the AC50 is 12.3 µM (active).

With `ClC(Cl)=C(c1ccc(Cl)cc1)c1ccc(Cl)cc1`, the AC50 was 4.93 µM (active) [middle of 4 runs].

For `CCCCCCCCCc1ccc(O)cc1`, the molecule was classed as inactive; the AC50 was 169 µM (active) and 11.1 µM (active).

As to `CCC(C)(CC)c1cc(NC(=O)c2c(OC)cccc2OC)on1`, the AC50 is 0.202 µM (active).

With `CCC(C)(c1ccc(O)cc1)c1ccc(O)cc1`, the AC50 is 1.13 µM (active) [middle of 4 runs].

On to `ClC1=C(Cl)[C@]2(Cl)[C@@H]3[C@@H](Cl)[C@H]4O[C@H]4[C@@H]3C1(Cl)C2(Cl)Cl`, for which the AC50 was 3.28 µM (active).

`Clc1ccc(C(c2ccccc2Cl)C(Cl)(Cl)Cl)cc1` (stereo not given): the AC50 was 3.54 µM (active) [middle of 4 runs].

Turning to `Oc1c(Cl)c(Cl)c(Cl)c(Cl)c1Cl`, the AC50 is 13.6 µM (active) and 12.2 µM (active) and 5.75 µM (active).

Regarding `Cc1cc(-c2ccc(N)c(C)c2)ccc1N`, the AC50 was 46.7 µM (active) and the outcome was inactive.

With `Cc1cc(O)ccc1Cl`, the result was inactive.

For the molecule `c1ccc(-c2ccccc2)cc1`, the call was inactive.

In the case of `C1CC2OC2CC1C1CO1` (stereo not given), the AC50 was 59.2 µM (active).

Regarding `ClC1=C(Cl)[C@]2(Cl)[C@@H]3[C@@H]4C[C@@H]([C@H]5O[C@@H]45)[C@@H]3[C@@]1(Cl)C2(Cl)Cl`, the AC50 is 2.36 µM (active).

As to `c1cc2ccc3cccc4ccc(c1)c2c34`, the AC50 is 8.77 µM (active).
